# In all, about 16,000 compounds went through this assay and about 2,600 (16%) were called active. Inconclusive results (about 20%) are left out. Only a sample is shown. Unmarked numbers belong to inactive results. Calls follow the shape of the dose curve; as a rule, active = well fitted curve in the direction sought with a large enough effect; inconclusive = small, poorly fitted or top-dose-only effect, or effect the other way; inactive = no such curve, though single readings can be large or run the other way.
# Biological target: Cytochrome P450 2D6 (Homo sapiens) (UniProt P10635)
# Experiment: Cytochrome panel assay with activity outcomes
# Details: recombinant CYP, pro-luciferin dealkylation, luminescence, p450-cyp2d6; series mostly up to 57.1 µM; activity, negative = inhibition: at the top concentration
# % is scaled to controls: 0 for no effect and ±100 for the full control effect.
# Chain of Cytochrome P450 2D6 (Homo sapiens) (P10635 whole entry, looked up): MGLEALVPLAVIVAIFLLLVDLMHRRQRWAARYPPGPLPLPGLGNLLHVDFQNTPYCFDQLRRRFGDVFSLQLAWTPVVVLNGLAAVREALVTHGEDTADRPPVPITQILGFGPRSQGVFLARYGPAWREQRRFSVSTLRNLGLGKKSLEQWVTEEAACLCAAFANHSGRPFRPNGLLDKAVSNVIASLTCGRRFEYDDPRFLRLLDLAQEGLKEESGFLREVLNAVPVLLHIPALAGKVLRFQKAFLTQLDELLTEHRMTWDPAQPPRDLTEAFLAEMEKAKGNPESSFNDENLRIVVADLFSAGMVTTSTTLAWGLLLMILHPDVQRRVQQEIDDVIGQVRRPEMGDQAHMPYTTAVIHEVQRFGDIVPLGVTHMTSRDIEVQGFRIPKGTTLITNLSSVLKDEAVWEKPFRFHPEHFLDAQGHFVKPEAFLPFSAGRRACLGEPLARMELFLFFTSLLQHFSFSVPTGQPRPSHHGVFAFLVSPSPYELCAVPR
SMILES,"activity, negative = inhibition",AC50
CCOC(=O)C1=C(C)N=C2c3ccccc3C(=O)C2C1c1ccc(Cl)cc1 (stereo not given),,15.8 µM (active)
CCOC(=O)CCCN,5.1% [at 11.4 µM],
Cc1ccccc1-c1ccc2ncnc(-n3ccnc3)c2c1,,25.1 µM (active)
COc1cccc(-c2cncnc2NC2CCNCC2)c1,-13.3%,
Cc1cc2nc(-c3ccc(SCC(=O)N4CCc5ccccc54)nc3)[nH]c2cc1C,-4.65%,
CC1(C)Cc2ccccc2C(NNC(=O)c2ccncc2)=N1,,7.94 µM (active)
O=C1O[C@H](CN2CCOCC2)CN1/N=C\c1ccc([N+](=O)[O-])o1,-18.9% [at 25.6 µM],
O=c1cnc2cnc(N3CCOCC3)nc2n1CCc1ccccc1,-11%,
CC(=O)c1c(O)cc(=O)n(-c2ccccc2)c1-c1cccc2ccccc12,-2.04%,
O=c1oc2c(CN3CCOCC3)c(O)ccc2c2ccccc12,,2 µM (active)
O=C(CCc1ccccc1)NNC(=S)NC(=O)c1ccccc1,-21.2%,
CCC/C=C(\CCC)C(NS(=O)(=O)CC12CCC(CC1=O)C2(C)C)c1ccc(C(=O)OC)cc1 (stereo not given),,5.01 µM (active)
CCn1c2ccc(Cl)cc2c2nc3ccccc3nc21,-11.3%,
CC(=O)c1cccc(NC(=O)c2csc(-n3nc(C)cc3C(F)(F)F)n2)c1,-23.6%,
N#Cc1cccc(NC(=O)N2CC3(CCN(C(=O)c4ccco4)CC3)C2)c1,-5.53%,
Cc1ccc(-n2ncc3c(=O)n(CC(=O)NCC4CCCO4)cnc32)cc1 (stereo not given),-2.25%,
C/C(=N/NC(=O)c1ccc(C)s1)c1cccc(NC(=O)COc2ccc(Cl)cc2C)c1,-16.1%,
CCOC(=O)c1c(C)nc2sc3c(=O)n(-c4ccc(C)cc4)cnc3c2c1-c1ccc(OC)cc1,-2.22%,
Cc1cc(OC(=O)c2ccc(Cl)cc2)cc(=O)n1C,-10.9%,
CC(=O)Nc1ccc(NC(=O)C2CCN(S(=O)(=O)c3cccc4nonc34)CC2)cc1,-5.83%,
O=C(O)/C=C1\NC(=O)c2ccccc21,18.6%,
CC(C)(C)NC(=O)COC(=O)c1cncc(Br)c1,-14.1%,
COC(=O)c1cccc(NC(=O)CCCOc2ccccc2)c1,,10 µM (active)
Cc1ccc(/C=N/NC(=O)CSc2nc3ccccc3n2C)s1,,7.08 µM (active)
CC(C)=CCC1=C(OCC(=O)O)C(=O)c2ccccc2C1=O,,3.16 µM (active)
CSc1nnc(-c2cc3c(-c4ccccc4)nn(C)c3s2)n1C,0.173%,
O=C(O)[C@@H]1[C@@H](C(=O)Nc2ncccn2)[C@@H]2C=C[C@@H]1O2,15.2% [at 11.4 µM],

SMILES,"activity, negative = inhibition",AC50
COC(=O)c1nnn(Cc2ccccc2)c1N,-25.1%,
Cn1c(=O)[nH]c(=O)c2c1nc(CN1CCOCC1)n2CCCO,8.01%,
COc1ccc(/C=N/n2c(C)nnc2C)c(OC)c1,-1.27%,
Cc1ccccc1OCC(O)Cn1c(NCc2ccccc2)nc2c1c(=O)[nH]c(=O)n2C (stereo not given),-3.75%,
COc1ccccc1-c1ccc2ncnc(N3CCOCC3)c2c1,-15.7%,
CCSc1nnc2n(N)c(=O)c3ccccc3n12,-7.64%,
O=C(OCc1ccc(Cl)cc1)c1ccccc1C(=O)c1ccccc1,-25%,
CC(=O)NCCNc1cc(-c2ccccc2C(F)(F)F)ncn1,-2.78%,
CC(=O)NN1C(=O)c2ccc(Oc3cccc([N+](=O)[O-])c3)cc2C1=O,-9.46%,
N[C@@H](Cc1ccnnc1)C(=O)O,-0.458% [at 11.4 µM],
Cn1c(SCC(=O)Nc2ccccc2)nc(O)cc1=O,-13.2%,
COc1cccc(/C=N\NC(=O)c2cc(OCC(F)(F)F)ccc2OCC(F)(F)F)c1,23.1%,
Cc1cc(C)c(C(N)=O)c(SCC(=O)c2ccc(Cl)cc2)n1,-3.15%,
COCCNc1ccnc(-c2ccccc2C)n1,-6.07%,
CC(=O)Nc1ccc(Nc2ncc([N+](=O)[O-])c(Nc3ccc(NC(C)=O)cc3)n2)cc1,-4.74%,
O=C(CNC(=O)c1cccs1)NCC(=O)OCc1ccc(Cl)cc1,,15.8 µM (active)
CN(C)Cc1ccccc1-c1nccc(N(C)C)n1,,1 µM (active)
Cc1ccc(-c2[nH]n3c(=O)c4c(nc3c2C)CCCC4)cc1,,25.1 µM (active)
Cc1ccccc1N1CCN(S(=O)(=O)C[C@@]23CC[C@H](C[C@H]2NC(=O)[C@@H](N)CCS(C)(=O)=O)C3(C)C)CC1,-4.72%,
Cn1cc(-c2nc3cnc(N4CCNCC4)nc3n(C3CC3)c2=O)c2ccccc21,,inactive
COc1cccc(-c2csc(N3CCN(C(=S)Nc4ccccc4)CC3)n2)c1,-11.1%,
CN(C)C(=O)c1ccc(-c2ccc3ncnc(N4CCC(C(=O)O)CC4)c3c2)cc1,2.88%,
COc1cccc(Nc2ncc3nc(CCc4ccccc4)c(=O)n(Cc4cccs4)c3n2)c1,-5.85%,
O=C(c1ccc2c(=O)n(CC3CCCO3)c(=S)[nH]c2c1)N1CCN(c2ccccc2)CC1 (stereo not given),-17.4%,
CCOC(=O)CSc1nnc(Cc2cc(=O)[nH]c(=O)[nH]2)n1-c1cccc(OC)c1,0.419%,
CCOC(=O)N1CCC(NC(=O)CCC(=O)N2CCOc3ccccc32)CC1,-9.58%,
O=C1CN2CCN(CC2)CC(=O)Nc2ccc(cc2)S(=O)(=O)c2ccc(cc2)NC(=O)CN2CCN(CC2)CC(=O)Nc2ccc(cc2)S(=O)(=O)c2ccc(cc2)N1,0.0037% [at 11.4 µM],

SMILES,"activity, negative = inhibition",AC50
c1ccc(CN(CC2=NCCN2)c2ccccc2)cc1,,2.51 µM (active)
Cc1sc(NC(=O)C(C)C)c(C(=O)Nc2ccccc2)c1C,-25.2%,
Cc1[nH]nc(-c2ccc(O)cc2O)c1-c1ccc(Cl)cc1,,3.55 µM (active)
C[C@@H](C(=O)O)[C@H]1C[C@]1(C)[C@H](NC(=O)OCc1ccccc1)c1ccccc1,1.3%,
O=S(=O)(c1ccccc1)c1cnn2c(C(F)(F)F)cc(-c3ccc(F)cc3)nc12,-27.4%,
COc1cccc(-c2cc(=O)c3ccccc3o2)c1N,,7.94 µM (active)
c1ccc(-n2cnc3cc(NCc4cccs4)ccc32)cc1,,1.12 µM (active)
COc1ccc(-n2c(=O)c(-c3cccs3)nc3cnc(N4CCOCC4)nc32)cc1,-9.92%,
N#C/C(=C\Nc1ccccn1)C(=O)C1CC1,5.79% [at 11.4 µM],
CCN(CC)C(=O)C1CC(=O)N(c2ccc(OC)cc2)C1c1ccc(OC)cc1 (stereo not given),4.78%,
CC(=O)NCCNc1ncnc2ccc(-c3ccoc3)cc12,,inactive
CCCS(=O)(=O)N1CCCC(C(=O)NCC2CCCO2)C1 (stereo not given),-2.53%,
Cc1ccccc1OCC(=O)OC1CCN(C)CC1,-4.3%,
COc1cccc(NC(=S)NN2CCN(C)CC2)c1,-18.7%,
CCC(=O)Nc1cc2c(cc1C(=O)c1ccccc1)OCCO2,-0.416%,
CC(C)Cn1c(SCC(=O)c2c(N)n(C)c(=O)n(C)c2=O)nc2ccccc21,-5.6%,
CCN1CCN(CCCNC(=O)C(NC(=O)C2CCC(C)CC2)C(C)C)CC1 (stereo not given),2.19%,
O=C(O)CCCSc1ccccc1,0.436% [at 11.4 µM],
Cc1ccccc1/C=C1\OC(=O)c2ccccc21,-3.09%,
O=S(=O)(c1ccccc1)N1CCC[C@@]2(CCN(c3ccccc3)C2)C1,-10.2%,
O=C(Nc1ccc2oc(-c3ccccc3F)nc2c1)c1ccc2c(c1)OCCO2,-24.9%,
CCCNC1CCS(=O)(=O)C1 (stereo not given),-3.84%,
CC(C)Cn1c(N)c(C(=O)CSc2ccc3c(c2)OCCO3)c(=O)n(C)c1=O,-14.7%,
O=C(NNC(=O)c1ccccc1-n1cccc1)c1ccc(Cl)c(Cl)c1,-3.18%,
O=C(O)CSc1cc(C(F)(F)F)nc(-c2ccccn2)n1,-6.18%,
COC(=O)c1ccc(Oc2nc(N(C)C)nc(N3CCOCC3)n2)cc1,14%,
O=c1[nH]n(-c2cccc3cccnc23)c(=O)c2ccccc12,5.11%,

SMILES,"activity, negative = inhibition",AC50
CCOc1ccc(CCNC(=O)C2CCN(S(=O)(=O)CC)CC2)cc1OCC,-2.78%,
CCC(CC)C(=O)Nc1ccc(C)c(O)c1,,17.8 µM (active)
CSc1ncnc2c1ncn2[C@@H]1O[C@@H](CO)[C@H](O)O[C@@H]1O,14.1% [at 11.4 µM],
COc1ccc2c(c1OC)C(=O)O[C@@H]2[C@H]1c2c(cc3c(c2OC)OCO3)CCN1C,0.746%,
CC(C)OC(=O)c1cc2ccccc2oc1=O,-6.6%,
CCC(CC)c1nnc(NC(=O)COc2ccc3c(C)cc(=O)oc3c2)s1,-16.1%,
COc1ccc(CNc2ncnc3ccc(-c4ccoc4)cc23)c(OC)c1,,10 µM (active)
COc1ccc(-c2nc3cnc(Nc4cccc(OC)c4)nc3n(CCC#N)c2=O)cc1,0.405%,
CS(=O)(=O)Nc1cccc(-c2cncnc2-n2ccnc2)c1,-7.9%,
O=C(N/N=C1/C[C@@H](O)[C@@H](O)[C@@H]2[C@@H]3C(=O)N(Cc4ccccc4)C(=O)[C@H]3CC[C@@H]12)OCc1ccccc1,9.46% [at 11.4 µM],
COc1ccc(COC(=O)N/N=C(\C)CC(=O)Nc2c(C)cc(C)cc2C)cc1,-17.7%,
COC(=O)c1ccccc1NC(=O)c1ccc(Cn2cc(Cl)cn2)o1,-0.222%,
COCc1cc(=O)[nH]c2cc(NC(=O)C(F)(F)F)c(C)cc12,-0.291%,
Cc1cccc(CNc2ncnc3ccc(-c4ccoc4)cc23)c1,,10 µM (active)
O=C(NC1CCCC1)c1cnn2c(C(F)(F)F)cc(-c3ccco3)nc12,-5.58%,
O=C(NCCCN1CCN(Cc2ccccc2)CC1)C1CCN(S(=O)(=O)N2CCCC2)CC1,,3.98 µM (active)
CSc1ccc(NC(=O)NCCN2CCc3ccccc3C2)cc1,,5.01 µM (active)
COc1cccc(C(c2c(C)[nH]n(-c3ccccc3)c2=O)c2c(C)[nH]n(-c3ccccc3)c2=O)c1O,1.65%,
Cc1ccc(-c2nnc(C)c(N3CC(C)OC(C)C3)n2)cc1 (stereo not given),1.15%,
CC(C)=CCC/C(C)=C/CC/C(C)=C/CSc1ccccc1C(=O)O,6.75%,
CCN1CCc2nc(NC(=O)CC(c3ccccc3)c3ccccc3)sc2C1,,0.316 µM (active)
CO[C@@H]1/C=C\CC(=O)N[C@@H](C)C(=O)OC[C@H](NS(=O)(=O)c2ccc(C)cc2)[C@H](C)/C=C\CC(=O)OC[C@H]1C,-18.7% [at 11.4 µM],
CC(C)=NNc1ncnc2nc[nH]c12,12.8% [at 11.4 µM],
COc1ccc(-c2nc3cnc(Nc4ccccc4)nc3n(Cc3cccs3)c2=O)cc1,0.596%,

# Reference: PubChem BioAssay AID1851 (National Center for Advancing Translational Sciences (NCATS), 2009)
